Source: PubChem (National Center for Advancing Translational Sciences (NCATS))
Compounds with a hit are over-represented: about 6.6% of the library has one in this group of screens.
KB-3-1 cytotox: qHTS assay for MDR1-selective chemotherapeutics: Primary screen using the parental adenocarcinoma cell KB-3-1 | Potency, µM (top dose mostly 46.1 µM), hits mostly cytotoxic | AID 1347075, 2019 | 400,000 compounds, 1.4% hits | KB-3-1 viability, CellTiter-Glo ATP luminescence, 72 h; further: nearly all actives have a fitted effect of over 60% in size
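KB-3-1 cells, DMEM (no phenol red) + 10% FBS; compound by pin transfer, 72 h, 37 °C. Readout: CellTiter-Glo luminescence after 10 min. Data normalized, curve-fitted.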
HT1080NT lethal: qHTS for induction of synthetic lethality in tumor cells producing 2HG: qHTS for the HT-1080-NT fibrosarcoma cell line. HT-1080-NT fibrosarcoma viability, CellTiter-Glo ATP luminescence, 48 h. Potency, µM (top dose mostly 46.1 µM), usual class: cytotoxic. 360,000 compounds, 1.6% hits;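 further: NT is the 2HG producing partner of a matched IDH1 knockdown line; nearly all actives have a fitted effect of over 55% in size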
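Fibrosarcoma NT cells, 750 per well in 5% FBS RPMI, were exposed to compound for 48 hours. Viability: CellTiter-Glo luminescence.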
HT1080 IDH1KD tx: qHTS for induction of synthetic lethality in tumor cells producing 2HG: qHTS for the HT-1080-IDH1KD cell line; 360,000 compounds, 2% hits; Potency, µM (highest dose often 46.1 µM), most hits filed as cytotoxic; HT-1080 IDH1 knockdown viability, ATP luminescence, 48 h
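Luminescent ATP read-out (CellTiter-Glo, 10 min at room temperature) after 48 h compound exposure at 37 °C gave viability of IDH1-knockdown HT-1080 cells. Activity was normalised to DMSO and cell-free wells, then fitted as concentration-response curves.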
HepG2 tox-1: qHTS for Inhibitors of TGF-b: Cytotox Counterscreen | HepG2 CAGA-GFP viability, ATP luminescence, 18 h | Potency, µM (series often up to 46.1 µM), usual class: cytotoxic | 410,000 compounds, 0.76% hits
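CellTiter-Glo luminescence gave cytotoxicity after 18 hours at 37 degrees C. The cells were HepG2 CAGA-GFP in 1% FBS DMEM, stimulated with 500 pg/mL TGF-beta after compound addition. %Activity was normalised to no-cell wells (complete cell-killing) and DMSO (no toxicity), and curves were fitted and classified.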
KB-V1 MDR tox: qHTS assay for MDR1-selective chemotherapeutics: Primary screen using the drug-selected MDR subline cells KB-V1; AID 1347076, 2019; Potency, µM (highest dose often 46.1 µM), usual class: cytotoxic; KB-V1 MDR cells viability, CellTiter-Glo, 72 h; 400,000 compounds, 3.4% hits; further: nearly all actives have a fitted effect of over 60% in size
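Cells of the MDR subline KB-V1 are plated, dosed with compound at multiple concentrations, and incubated 72 h at 37 degrees C; CellTiter-Glo is then added and luminescence read after 10 min.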
TGFb SMAD3 inh: qHTS for Inhibitors of TGF-b; HepG2 CAGA-GFP TGF-b/SMAD3 reporter, GFP fluorescence, 18 h; TGF-beta stimulated, 500 pg/mL final; Potency, µM (top dose mostly 46.1 µM), most hits filed as inhibitors; 410,000 compounds, 1.2% hits; further: nearly all actives have a fitted effect of over 65% in size
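Inhibition was scored as loss of TGF-beta-induced (500 pg/mL final, 18 hours, 37 degrees C) GFP in HEPG2 cells carrying a CAGA-GFP reporter, in DMEM with 1% FBS. Well GFP was summed per cell; Activity was normalised to unstimulated and stimulated DMSO wells, then concentration-response fitting.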
TGFb confirm: qHTS for Inhibitors of TGF-b: Confirmation of Cherry Picks. shares compounds with TGFb SMAD3 inh. HepG2 CAGA-GFP TGF-b reporter, GFP fluorescence, 18 h; cells stimulated with TGF-beta, 500 pg/mL. 1,600 compounds, 63% hits. Potency, µM (series often up to 46.1 µM), actives largely listed as inhibitors; further: nearly all actives have a fitted effect of over 65% in size
HepG2 tox-2: qHTS for Inhibitors of TGF-b: Cytotox Counterscreen for Cherry Picks; shares compounds with TGFb SMAD3 inh; HepG2 CAGA-GFP viability, ATP luminescence, 18 h; cells stimulated with TGF-beta, 500 pg/mL; Potency, µM (top dose mostly 46.1 µM), usual class: inhibitors; 1,600 compounds, 27% hits; further: nearly all actives have a fitted effect of over 70% in size
TGFb CCL64 inh: qHTS for Inhibitors of TGF-b: CCL64 Cells Orthogonal Assay for Cherry Picks; AID 720536, 2013; shares compounds with TGFb SMAD3 inh; CCL64 CAGA-GFP reporter, TGF-b stimulated, GFP fluorescence, 18 h; 1,600 compounds, 41% hits; Potency, µM (top dose mostly 46.1 µM), most hits filed as inhibitors; further: nearly all actives have a fitted effect of over 65% in size
TGFb COP inh: qHTS for Inhibitors of TGF-b: Hit Validation in HepG2 Cells using COP promoter. HepG2 COP-GFP TGF-b reporter, GFP fluorescence, 18 h; cells stimulated by added recombinant TGF-beta. 1,600 compounds, 3% hits. AID 720537, 2013. Potency, µM (titrated, usually from 46.1 µM), most hits filed as inhibitors. shares compounds with TGFb SMAD3 inh; further: nearly all actives have a fitted effect of over 70% in size
Hits are given with their value; . = inactive; ? = inconclusive; / = no result shown; [ ] = another dose, or the depositor's remark. The call rests on the fitted dose curve; in most records, active means well fitted curve in the direction sought with a large enough effect; inconclusive means small, poorly fitted or top-dose-only effect, or another doubt; inactive means no such curve, though single readings can be large; an effect the other way counts as inactive or inconclusive.

SMILES	KB-3-1 cytotox	HT1080NT lethal	HT1080 IDH1KD tx	HepG2 tox-1	KB-V1 MDR tox	TGFb SMAD3 inh	TGFb confirm	HepG2 tox-2	TGFb CCL64 inh	TGFb COP inh
Cc1ccc(Cc2c(-c3cccc(Cl)c3)nc3c(C)cc(Br)cn23)cc1	.	.	.	.	.	.	/	/	/	/
Clc1ccc(-n2nnnc2Sc2ncnc3sccc23)cc1	?	21µM	?	.	?	10µM	4.6µM	16µM	2.9µM	?
CCOC(=O)Cc1c(C)nc2c(-c3ccc(OC)c(OC)c3)c(C)nn2c1C	.	/	/	.	?	.	/	/	/	/
COc1ccc2[nH]c3c(c2c1)CCN1C(=O)C(CC(=O)NCCC2=CCCCC2)C[C@H](C(=O)N2CCCCC2)[C@@]31C (stereo partly drawn)	.	.	.	.	.	7.9µM	?	.	.	.
COc1ccccc1S(=O)(=O)NCc1ccc(C(=O)NC2CCC(O)CC2)cc1 (stereo not drawn)	.	.	.	.	.	.	/	/	/	/
COc1ccc(NC(=O)c2ccccc2OCC(=O)Nc2ccc(Br)cc2)cc1	.	/	/	.	.	.	/	/	/	/
COc1ccccc1-c1cc(NC=O)c2ncc(-c3cccc(C(=O)N(C)C)c3)n2c1	?	?	?	.	?	7.9µM	5.2µM	.	?	.
Cc1ccccc1CNC(=O)CN1C(=O)C2CCCCN2c2ccc(C(=O)N3CCCC3)cc21 (stereo not drawn)	.	/	/	.	.	.	/	/	/	/
Nc1c(C(=O)NCCN2CCOCC2)c2nc3ccccc3nc2n1CCc1ccccc1F	.	?	?	.	.	?	/	/	/	/
O=C(CNC(=O)c1ccccc1)NCC(=O)OCC(=O)c1ccc2ccccc2c1	?	/	/	.	.	.	/	/	/	/
O=C1C(Cl)=C(NCc2cccnc2)C(=O)c2ccccc21	?	18.4µM	?	1.41µM	?	3.16µM	4.61µM	6.51µM	?	16.4µM
Cc1ccc(S(=O)(=O)N2CN(Cc3ccco3)c3nc4ccccc4nc32)cc1	.	.	.	.	.	.	/	/	/	/
COc1ccc(CCNC(=O)c2cnc3ccc(C)cn3c2=O)cc1	.	/	/	.	.	.	/	/	/	/
CN(CCCN(Cc1ccc(Cl)cc1)c1ccc(Br)cn1)C(=S)NCCCc1cnc[nH]1	?	/	/	.	.	?	/	/	/	/
COC(=O)c1ccc(C(=O)OC)c(NC(=S)N2CCC(C(N)=O)CC2)c1	.	.	.	.	.	.	/	/	/	/
COc1ccc(C(=O)Cn2c(NCCO)nc3ccccc32)cc1	.	.	.	.	.	.	/	/	/	/
CC1(C(=O)Nc2ccccc2Cc2ccccc2)CCN1Cc1ccccc1Cl (stereo not drawn)	.	?	?	.	?	13µM	9.2µM	?	16µM	.
O=C(NCc1ccc(F)cc1)c1ccc(CS(=O)Cc2ccc(Cl)cc2)o1 (stereo not drawn)	/	/	/	.	/	?	/	/	/	/
CCN(Cc1ccccc1)C(=O)C1CCC(CNS(=O)(=O)c2ccc3c(c2)CCCC(=O)N3)CC1 (stereo not drawn)	?	/	/	.	.	?	/	/	/	/
OCCNc1ncnc2c1ncn2[C@H]1CN(Cc2ccc(-c3ccccc3)cc2)C[C@@H](CO)O1	.	.	.	.	.	.	/	/	/	/
CCc1ccc(CN(C)C(=O)c2cc(COc3cccc4cnccc34)on2)cc1	?	?	14.6µM	.	.	10µM	?	?	?	.
COc1ccc(CNC(=O)c2cccc(-c3ccc(C)c4ccccc34)n2)cc1	?	?	?	.	?	20µM	?	?	?	.
CC1=C(Nc2ccc(C(=O)O)cc2)C(=O)c2ccccc2C1=O	?	?	?	.	.	7.94µM	14.6µM	?	.	.
O[C@H]1CN(CC2CCCCC2)[C@@H](c2ccc(Cl)cc2)C[C@@H]1n1cc(C2CC2)nn1	?	?	?	11µM	?	10µM	23µM	16µM	23µM	.
Cc1ccc(-c2ccc(=O)n(CC(=O)NC(C)c3ccccc3)n2)cc1 (stereo not drawn)	.	/	/	.	.	.	/	/	/	/
SMILES	KB-3-1 cytotox	HT1080NT lethal	HT1080 IDH1KD tx	HepG2 tox-1	KB-V1 MDR tox	TGFb SMAD3 inh	TGFb confirm	HepG2 tox-2	TGFb CCL64 inh	TGFb COP inh
COc1ccc(C)cc1NC(=O)c1ccc2c(c1)N(Cc1cccc(Cl)c1)C(=O)c1ccccc1S2=O (stereo not drawn)	/	/	/	.	/	.	/	/	/	/
Cc1nnc(Sc2cc(NCCCO)c([N+](=O)[O-])c3nonc23)s1	.	16.4µM	16.4µM	.	.	5.01µM	4.61µM	23.1µM	3.26µM	?
CCCCCn1c(CCCNC(=O)c2ccccc2)nc2ccccc21	.	/	/	.	?	?	/	/	/	/
O=C(CCCn1c(=O)c2ccccc2n(Cc2ccc(F)cc2Cl)c1=O)NCCc1ccc(Cl)cc1	.	/	/	.	.	.	/	/	/	/
CN1CCN(c2nc3c(c(=O)[nH]c(=O)n3C)n2CCCSc2nnnn2-c2ccccc2)CC1	.	.	.	.	.	.	/	/	/	/
Nc1ncc(Br)cc1S(=O)(=O)Nc1cc(C(F)(F)F)cc(C(F)(F)F)c1	?	18.4µM	3.66µM	.	?	5.62µM	6.51µM	11.6µM	?	.
Cc1ccc(NC(=O)CSc2nnc3[nH]c(=O)cc(-c4ccccc4)n23)cc1Cl	/	/	/	.	/	.	/	/	/	/
O=C(Nc1cc(S(=O)(=O)N2CCCCC2)ccc1Cl)c1ccncc1	.	.	.	.	.	.	/	/	/	/
COc1cc(CN2CCc3ccccc3C2)ccc1O	2.91µM	?	?	.	13µM	4.47µM	7.31µM	14.6µM	2.91µM	.
CCCSc1nsc(NC(=O)Nc2ccc(F)cc2F)n1	?	?	.	.	?	8.9µM	6.5µM	5.8µM	7.3µM	.
Cc1ccc(Cl)cc1N1CCN(C(=O)c2ccc3c(Cl)c4c(nc3c2)CCCC4)CC1	.	/	/	.	.	?	/	/	/	/
